Experimental data reported in the supplement of paper PMC6555819.

Legend:
Test in all cases: PBM binding z-score (relative to random genomic background probes); higher = stronger binding; sequences stand for … in GC…GCGATTGACAGCGTAGAATGAAGG
[1] = tested on: FXR:RXRa (NR concentration 270 nM, RXRa partner concentration 90 nM)
Outline: (§1)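 Custom Agilent 4×180K protein-binding microarrays carried double-stranded probes, each with a 34-nt variable region. These regions held direct-repeat seeds, single-nucleotide variants, half-site ablations and random human genomic background sequences. Ligand-free nuclear receptor dimers were incubated on the arrays for 1 h, antibodies against each partner (one per run) detected binding, and scanned fluorescence was regression-normalized. Binding z-scores take the random background probes as reference.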

[2] = tested on: LXRa:RXRa (NR concentration 270 nM, RXRa partner concentration 90 nM)
Outline: as §1

[3] = tested on: LXRa homodimer (NR concentration 270 nM)
Outline: as §1

[4] = tested on: LXRb:RXRa (NR concentration 270 nM, RXRa partner concentration 90 nM)
Outline: as §1

[5] = tested on: LXRb homodimer (NR concentration 270 nM)
Outline: as §1

[6] = tested on: PPARa:RXRa (NR concentration 270 nM, RXRa partner concentration 90 nM)
Outline: as §1

[7] = tested on: PPARg:RXRa (NR concentration 180 nM, RXRa partner concentration 90 nM)
Outline: as §1

[8] = tested on: PPARg:RXRa 270nM:90nM, anti-RXR (NR concentration 270 nM, RXRa partner concentration 90 nM)
Outline: as §1

[9] = tested on: PPARg:RXRa 30nM:10nM, anti-RXR (NR concentration 30 nM, RXRa partner concentration 10 nM)
Outline: as §1

[10] = tested on: PPARg:RXRa 90nM:30nM, anti-RXR (NR concentration 90 nM, RXRa partner concentration 30 nM)
Outline: as §1

[11] = tested on: PPARg:RXRa DBDmut IVT, anti-RXR (DBD mutation: RXRa K156A/R161A, NR concentration 270 nM, RXRa partner concentration 90 nM)
Outline: as §1

[12] = tested on: PPARg:RXRa IVT, anti-PPARg (NR concentration 270 nM, RXRa partner concentration 90 nM)
Outline: as §1

[13] = tested on: PPARg DBDmut:RXRa IVT, anti-PPARg (DBD mutation: PPARg1 K132A/R137A, NR concentration 270 nM, RXRa partner concentration 90 nM)
Outline: as §1

[14] = tested on: PPARg DBDmut IVT, anti-PPARg (DBD mutation: PPARg1 K132A/R137A, NR concentration 270 nM)
Outline: as §1

[15] = tested on: PPARg homodimer (NR concentration 180 nM)
Outline: as §1

[16] = tested on: PXR:RXRa (NR concentration 270 nM, RXRa partner concentration 90 nM)
Outline: as §1

[17] = tested on: PXR homodimer (NR concentration 270 nM)
Outline: as §1

[18] = tested on: RARa:RXR (NR concentration 270 nM, RXRa partner concentration 90 nM)
Outline: as §1

[19] = tested on: RARa homodimer (NR concentration 270 nM)
Outline: as §1

[20] = tested on: RARb:RXRa (NR concentration 270 nM, RXRa partner concentration 90 nM)
Outline: as §1

| Sequence | PBM binding z-score [1] | PBM binding z-score [2] | PBM binding z-score [3] | PBM binding z-score [4] | PBM binding z-score [5] | PBM binding z-score [6] | PBM binding z-score [7] | PBM binding z-score [8] | PBM binding z-score [9] | PBM binding z-score [10] | PBM binding z-score [11] | PBM binding z-score [12] | PBM binding z-score [13] | PBM binding z-score [14] | PBM binding z-score [15] | PBM binding z-score [16] | PBM binding z-score [17] | PBM binding z-score [18] | PBM binding z-score [19] | PBM binding z-score [20] |
| --- | --- | --- | --- | --- | --- | --- | --- | --- | --- | --- | --- | --- | --- | --- | --- | --- | --- | --- | --- | --- |
| ATCACTAGGTAAGACTCAGTTCAGTGAAGAACGC | 0.15 | 0.00987 | 0.227 | -0.0165 | 0.239 | 0.147 | 0.394 | 0.383 | 0.287 | 0.0779 | 3.04 | 2.02 | 0.271 | 1.07 | 0.437 | 0.891 | 0.972 | 0.026 | 1.03 | 0.143 |
| CAGCCTAGGTCAGGGCCACTATAGGAGGAACGTT | 1.85 | 1.24 | -0.48 | 0.816 | -0.559 | 2.18 | 1.36 | 1.27 | -0.111 | 0.592 | 1.2 | 1.84 | -0.722 | -1.19 | 0.834 | 0.356 | -0.684 | 0.936 | -0.384 | 3.44 |
| TCTCGGAGGACCCGAAAGGTCAGAGCTCGACATC | 2.35 | 2.99 | 1.17 | 2.77 | -0.541 | 3.34 | 0.565 | 2.23 | 2.07 | 2.11 | 1.1 | 0.853 | -0.22 | -0.929 | 1.7 | 3.45 | -0.23 | 4.13 | 0.185 | 3.68 |
| AGAATGAGGTTACCAAAGACCAGGGAAACGCTTG | 1.97 | 4.34 | -0.091 | 1.87 | -0.385 | 3.27 | 2.53 | 2.62 | 0.863 | 1.86 | 3.86 | 3.33 | 0.85 | 0.62 | 0.291 | 1.22 | -0.349 | 2.06 | -0.134 | 2.11 |
| ATCGAAAGGTCGAGGTGAGTATGGAGAAAGGGAA | 3.95 | 3.28 | -0.073 | 2.56 | 0.624 | 4.45 | 3.02 | 3.6 | 1.01 | 2.39 | 0.289 | 2.45 | 0.568 | 0.731 | 1.64 | 2.3 | 0.205 | 2.72 | 0.528 | 3.95 |
| CAAACTAGGTCACCAAAGGTCAAAGTCGAATGAC | 7.53 | 8.61 | 8.25 | 7.82 | 3.21 | 6.74 | 10.1 | 8.27 | 6.41 | 8.55 | 8.22 | 9.1 | 3.38 | 2.17 | 3.38 | 6.88 | 2.28 | 7.52 | 3.8 | 5.85 |
| GTACCAAGGTGAATAGGTCGTCGATGAGTAGGCG | 0.785 | 0.833 | -0.158 | 0.527 | -0.663 | 2.45 | 1.5 | 1.81 | 0.196 | 1.18 | 1.91 | 2.77 | -0.404 | -0.279 | 0.976 | 0.807 | -0.119 | 1.9 | 0.0363 | 2.18 |
